The values below come from PubChem BioAssay.

Molecules are shown by their SMILES. Calls of active or inactive are those of the source.

Experiment [1] concerns XIP peptide (Xip251-270) binding. Put plainly: small-molecule binders of XIP peptide, primary screen, biochemical, small-molecule microarray, fluorescence 635/667 nm, 0.1 µg/mL protein (AID 1182). Conditions: fluorescent protein binding, 635 nm, higher = more signal, called active from +8 up or from −8 down.
The subject of another experiment is XIP peptide (Xip251-270). Put plainly: small-molecule binders of XIP peptide, primary screen, biochemical, small-molecule microarray, fluorescence 635/667 nm, 0.5 µg/mL protein (AID 1183). Conditions: small-molecule microarray binding, fluorescence 635 nm; higher = more signal.
The nature of experiment [2]: Plasmodium falciparum growth inhibition, primary screen, strain 3D7, DAPI fluorescence, 100 nL (AID 1184).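 Further: parasites grown inside human red blood cells in medium with human serum.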 Particulars: P. falciparum 3D7 growth, 3 d, higher = more signal.
Experiment [3] concerns the target Homeobox protein Hox-A13 (Mus musculus) (UniProt Q62424). Put plainly: inhibitors of HoxA13-DNA binding, primary screen, biochemical, fluorescence polarization, labeled oligonucleotide (AID 1185). Conditions: 15 min, higher = more signal, called active from +8 up or from −8 down. (In fluorescence polarisation assays a small probe gives low polarisation when free and higher when bound to something large.)

Chain of Homeobox protein Hox-A13 (Mus musculus) (Q62424 whole entry, looked up): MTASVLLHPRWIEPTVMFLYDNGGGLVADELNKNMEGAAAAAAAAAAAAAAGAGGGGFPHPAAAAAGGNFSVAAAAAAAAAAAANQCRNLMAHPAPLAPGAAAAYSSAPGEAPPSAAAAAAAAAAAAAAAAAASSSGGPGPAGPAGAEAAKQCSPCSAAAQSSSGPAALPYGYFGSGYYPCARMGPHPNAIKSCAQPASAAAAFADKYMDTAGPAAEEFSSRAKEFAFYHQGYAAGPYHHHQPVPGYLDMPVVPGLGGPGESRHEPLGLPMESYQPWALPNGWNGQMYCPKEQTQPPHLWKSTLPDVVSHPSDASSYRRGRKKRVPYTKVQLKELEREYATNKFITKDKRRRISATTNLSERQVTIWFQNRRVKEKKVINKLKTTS

On to `COc1ccc(C#C[C@@H]2C=C[C@H](OC(C)=O)[C@@H](COC(C)=O)O2)cc1`, for which the composite z-score was 3.11 (inactive) in experiment [1] and 0.443 in the experiment with XIP peptide (Xip251-270). In addition, the z-score in experiment [2] was 0.714; in experiment [3] it was -2.53 (inactive).

`CO[C@@H]1C=CCC(=O)N[C@@H](C)C(=O)OC[C@@H](OC)[C@H](C)CCCC(=O)OC[C@H]1C`: the composite z-score in experiment [1] was -0.203 (inactive); with XIP peptide (Xip251-270), 0.111. Besides, the z-score in experiment [2] was 0.0984; in experiment [3] it was -0.313 (inactive).

`CCOC(=O)[C@H](Cc1ccccc1)NC(=O)OC1CC(CCC2CC(CC)=NO2)OC2(CCCC(COC(=O)NCCC(C)C)O2)C1` (stereo partly drawn): the composite z-score in experiment [1] is 0.654 (inactive); in the experiment with XIP peptide (Xip251-270) it was 0.527. In addition, the figures for the z-score in experiment [2] and in experiment [3] were -1.04 and -5.07 (inactive), respectively.

As for `COc1cccc([C@H]2Oc3ccc(OC)cc3C(=NOC[C@@H](O)[C@H]3O[C@@H]4OC(C)(C)O[C@@H]4[C@H]3O)[C@@H]2O)c1`, the values for the composite z-score (in experiment [1]; with XIP peptide (Xip251-270)) were -0.815 (inactive) and 0.697, respectively. The z-score in experiment [2] is 0.187; in experiment [3], -3.04 (inactive).

For the compound `CO[C@@H]1COC(=O)CC=C[C@H](C)[C@H](OC)COC(=O)[C@H](C)NC(=O)CC=C[C@H]1C`, the values for the composite z-score (in experiment [1]; in the experiment on XIP peptide (Xip251-270)) were -0.436 (inactive) and 0.82, respectively. In addition, the z-score was -0.382 in experiment [2] and 0.189 (inactive) in experiment [3].

Regarding `CO[C@@H]1COC(=O)[C@@H](C)NC(=O)CC=C[C@@H](C)[C@H](NS(=O)(=O)c2ccc(C)cc2)COC(=O)[C@H](C)NC(=O)CC=C[C@H]1C`, the composite z-score in experiment [1] is 0.199 (inactive); with XIP peptide (Xip251-270) it was 0.113. The z-score was 0.327 in experiment [2] and -0.348 (inactive) in experiment [3].

Turning to `CCOC(=O)NN=C1C[C@@H](O)[C@@H](O)[C@@H]2[C@@H]3C(=O)N([C@@H](C)c4ccccc4)C(=O)[C@@H]3CC[C@H]12`, the composite z-score in experiment [1] is 0.0004 (inactive); in the experiment on XIP peptide (Xip251-270), -0.0286. In addition, the z-score in experiment [2] was -0.125; in experiment [3], -1.52 (inactive).

As to `O=C1C[C@@H](O)[C@@H](O)[C@@H]2[C@@H]3C(=O)N(c4cccc(Oc5ccccc5)c4)C(=O)[C@@H]3CC[C@H]12`, the composite z-score in experiment [1] was 0.0532 (inactive); with XIP peptide (Xip251-270), 0.111. Moreover, the z-score in experiment [2] was 1.33; in experiment [3] it was -0.14 (inactive).

For the compound `CC(=O)OC[C@H]1O[C@H](C#Cc2ccccc2)C=C[C@@H]1OC(C)=O`, the composite z-score in experiment [1] was -0.794 (inactive); in the experiment on XIP peptide (Xip251-270), 0.823. In addition, the z-score was 0.0037 in experiment [2] and -3 (inactive) in experiment [3].

On to `COc1cccc([C@H]2Oc3ccc(OC)cc3C(=NO[C@@H](C)c3cn([C@H](CO)Cc4ccccc4)nn3)[C@@H]2O)c1`, for which the composite z-score in experiment [1] is 0.213 (inactive); with XIP peptide (Xip251-270), 0.502. Moreover, the z-score in experiment [2] is -0.868; in experiment [3], -6.48 (inactive).

With `O=C1C[C@@H](O)[C@@H](O)[C@@H]2[C@@H]3C(=O)N(Cc4ccccc4)C(=O)[C@@H]3CC[C@@H]12`, the composite z-score in experiment [1] is 0.245 (inactive); in the experiment on XIP peptide (Xip251-270), 0.5. The z-score in experiment [2] was 0.328; in experiment [3], -0.967 (inactive).

Take `C=COC[C@@H]1CN2[C@@H](CC[C@@H](C)[C@@H]2c2ccc(Br)cc2)C(=O)O1`: the composite z-score in experiment [1] is -0.0657 (inactive); in the experiment on XIP peptide (Xip251-270) it was 0.103. Moreover, the z-score in experiment [2] is -0.977; in experiment [3] it was -2.54 (inactive).

`CO[C@H]1COC(=O)[C@@H](C)COC(=O)[C@H](C)NC(=O)CC=C[C@H]1C`: the composite z-score was -0.166 (inactive) in experiment [1] and 0.564 with XIP peptide (Xip251-270). Moreover, the z-score in experiment [2] was -0.455; in experiment [3] it was -0.236 (inactive).

For `COC(=O)[C@@H]1CC[C@H](C)[C@@H](c2ccc(C)cc2)N1C(=O)c1ccc(C=NO[C@H](C)c2cn([C@H](CO)Cc3ccccc3)nn2)cc1`, the composite z-score in experiment [1] is -0.402 (inactive); in the experiment on XIP peptide (Xip251-270) it was 0.658. The z-score in experiment [2] was -1.76; in experiment [3], -5.94 (inactive).

With `CCOC(=O)[C@H](Cc1ccccc1)NC(=O)CCC1CC(OC(=O)NCCc2ccc(F)cc2)CC2(CCCC(COC(=O)NCC3CCCCC3)O2)O1` (stereo partly drawn), the results for the composite z-score (in experiment [1]; with XIP peptide (Xip251-270)) were 0.233 (inactive) and 0.605, respectively. Further, the z-score in experiment [2] is -1.82; in experiment [3], -2.33 (inactive).

On to `CCOC(=O)[C@H](Cc1ccccc1)NC(=O)CCC1CC(OC(=O)NCc2cccc3ccccc23)CC2(CCCC(COC(=O)NCc3ccccc3)O2)O1` (stereo partly drawn), for which the composite z-score in experiment [1] is 0.278 (inactive); in the experiment with XIP peptide (Xip251-270), 0.355. Further, the z-score is -1.41 in experiment [2] and -1.5 (inactive) in experiment [3].

Turning to `O=C1[C@H]2[C@H]3[C@H](O)[C@H](O)CC(=NOC[C@@H](O)COCc4ccco4)[C@H]3CC[C@H]2C(=O)N1Cc1ccccc1`, the composite z-score in experiment [1] was -0.227 (inactive); in the experiment with XIP peptide (Xip251-270), 0.252. Besides, the z-score in experiment [2] is 0.254; in experiment [3], -2.38 (inactive).

As to `C#CCCCON=C1C[C@@H](O)[C@@H](O)[C@@H]2[C@@H]3C(=O)N(c4ccc(F)cc4F)C(=O)[C@@H]3CC[C@@H]12`, the composite z-score in experiment [1] was 0.76 (inactive); in the experiment with XIP peptide (Xip251-270) it was 0.0996. Besides, the z-score in experiment [2] was -0.217; in experiment [3] it was -3.13 (inactive).

Regarding `O=C(C=Cc1ccc2c(c1)OCO2)c1ccc(F)cc1`, the results for the composite z-score (in experiment [1]; in the experiment on XIP peptide (Xip251-270)) were -0.158 (inactive) and 0.629, respectively. The z-score in experiment [2] was -0.533; in experiment [3], 0.526 (inactive).

On to `C=CC[C@@H]1C=C[C@H](ON=C2[C@H]3CCn4c(=O)n(-c5ccccc5)c(=O)n4[C@H]3[C@H](O)[C@@H]3O[C@H]23)[C@@H](CO)O1`, for which the composite z-score is 0.372 (inactive) in experiment [1] and 0.287 in the experiment on XIP peptide (Xip251-270). In addition, the z-score in experiment [2] was -0.605; in experiment [3], -2.05 (inactive).

On to `CC(=O)OC[C@H]1OC(ON=CC[C@@H]2C=C[C@H](OC(C)=O)[C@@H](COC(C)=O)O2)[C@H](OC(C)=O)[C@@H](OC(C)=O)[C@@H]1OC(C)=O` (stereo partly drawn), for which the composite z-score in experiment [1] was -0.476 (inactive); with XIP peptide (Xip251-270), 0.0849. In addition, the values for the z-score in experiment [2] and in experiment [3] were 0.728 and -2.22 (inactive), respectively.

Turning to `CCOC(=O)CCN1C(=O)[C@H]2[C@H]3[C@H](O)[C@H](O)CC(=NOCC(C)C)[C@H]3CC[C@H]2C1=O`, the composite z-score in experiment [1] was 0.289 (inactive); with XIP peptide (Xip251-270), 0.158. Moreover, the results for the z-score in experiment [2] and in experiment [3] were 1.2 and 0.737 (inactive), respectively.
